# Data reported in ChEMBL document CHEMBL3433997, “St. Jude Leishmania screening dataset” (2016).
# Target: Solute carrier family 2, facilitated glucose transporter member 1 (Homo sapiens) (UniProt P11166)
# Assay: ST_JUDE_LEISH: Cytotoxicity at 2uM final concentration against transgenic Leishmania Mexicana promastigotes LmGLUT1 that are glucose transport deficient and complemented with the human glucose transporter GLUT1. Activity is measured by DNA content using SYBR green in vitro
# Type: functional
# Solute carrier family 2, facilitated glucose transporter member 1 (Homo sapiens), sequence (P11166 whole entry): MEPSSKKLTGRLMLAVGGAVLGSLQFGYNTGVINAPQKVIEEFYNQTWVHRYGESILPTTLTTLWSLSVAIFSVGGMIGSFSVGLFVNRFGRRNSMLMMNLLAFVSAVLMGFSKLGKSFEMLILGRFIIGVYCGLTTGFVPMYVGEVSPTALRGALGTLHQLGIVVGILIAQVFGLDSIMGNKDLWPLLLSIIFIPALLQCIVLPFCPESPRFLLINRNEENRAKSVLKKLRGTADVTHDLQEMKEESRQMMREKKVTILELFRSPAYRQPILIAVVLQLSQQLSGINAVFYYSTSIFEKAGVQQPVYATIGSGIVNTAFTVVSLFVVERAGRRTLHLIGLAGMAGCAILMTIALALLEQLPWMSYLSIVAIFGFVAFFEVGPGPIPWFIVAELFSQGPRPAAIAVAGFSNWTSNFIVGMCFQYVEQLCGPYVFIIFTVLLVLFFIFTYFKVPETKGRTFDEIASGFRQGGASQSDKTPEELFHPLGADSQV
row,SMILES,inhibition
1,Cc1noc(=O)c2ccc(NC(=O)C(O)(CSc3ccccc3)CC(C)C)cc12 (stereo unspecified),6.92%
2,COc1ccccc1-c1ccc(C(=O)NCC2CCCN(Cc3cccc(C(F)(F)F)c3)C2)s1 (stereo unspecified),6.82%
3,CC(C)(Cc1ccc(Cl)cc1)NCCCCCCNCCc1ccc(O)c(O)c1,-0.5%
4,CN(C)S(=O)(=O)n1ccc2c3c(N)nc(N)nc3ccc21,44.3%
5,COc1cccc(-c2ccc3c(-c4ccc(F)cc4)cnc(N)c3c2)c1,5.2%
6,COc1cc2nc(N3CCC(CNCc4ccc(-c5ccc(C(F)(F)F)cc5)cc4)CC3)nc(N)c2cc1OC,106%
7,COc1cc(C(=O)NC2CCN(Cc3ccccc3)CC2)ccc1-c1nc2cc(Cl)c(C)cc2[nH]1,10.1%
8,Cc1ccc(NC(=O)c2ccc(NCCCN3CC(C)CC(C)C3)c([N+](=O)[O-])c2)cc1F (stereo unspecified),8.68%
9,CCCCCC(C)N/C(=N/c1ccccc1Br)Nc1ccc(C#N)cc1O (stereo unspecified),2.35%
10,CC(C)(C)c1cc(NC(=O)c2ccc(Cl)c([N+](=O)[O-])c2)cc(C(C)(C)C)c1,6.54%
11,Nc1cc(/C=C/c2ccc([N+](=O)[O-])o2)nc2ccccc12,104%
12,COc1ccc2nccc(NCC3(O)CCN(CC(O)c4ccc5c(c4)NC(=O)CS5)CC3)c2n1 (stereo unspecified),3.39%
13,COc1ccc(CNC2CCN(C)CC2)cc1-c1ccc(S(=O)(=O)NCC2CCCO2)s1 (stereo unspecified),3.99%
14,CCOC(=O)COc1cccc(CNc2ccc3nc(N)nc(N)c3c2)c1,2.95%
15,CCCC(C)Nc1nc(C)cc(N[C@@H](CC(C)C)C(=O)NCCOc2ccccc2)n1 (stereo partly specified),21.4%
16,O=C(Nc1ccc(Oc2ccccc2)cc1)N[C@H]1CCN(Cc2ccc(OCCCN3CCCCC3)cc2)C1,-2.21%
